In PubChem BioAssay:
Calls of active or inactive are those of the source. Unless noted, no stated cut-off is given here; in the data, active means inhibition above about 80%; inactive means the rest.

Tests used:
[1] = growth inhibition, single agent or in combination, cell-based, chromothripsis tumors, cisplatin or BGB combos (AID 1671449); conditions: LFS_MB_P medulloblastoma cells;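 further: cells exposed for 96 hours; 0% = vehicle DMSO and 100% = killing by high DMSO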
[2] = growth inhibition, single agent and combos, cell-based, chromothripsis tumors, cisplatin or BGB combos (AID 1671450); conditions: HDN33 neuroblastoma cells, stronger effect = higher value;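 further: cells exposed to compound for four days; 0% = vehicle DMSO and 100% = cell killing by high DMSO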
[3] = growth inhibition, single agents and combos, ICB984, cell-based, cisplatin or BGB combos, synergistic combos for chromothripsis tumors (AID 1671451; call rule not given here;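 further: cells exposed for 96 hours before readout; 0% = vehicle DMSO and 100% = killing by high DMSO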); conditions: ICB984 medulloblastoma cells, drug combinations, stronger effect = higher value
[4] = growth inhibition, single agents and combos, LFS_MB_1R, cell-based, cisplatin or BGB combos, synergistic combos for chromothripsis tumors (AID 1671452); conditions: LFS_MB_1R medulloblastoma cells, stronger effect = higher value;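 further: cells exposed for 96 hours before readout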
[5] = growth inhibition, single agents and combos, HTB85, cell-based, BGB or cisplatin IC20 combos, synergistic combos for chromothripsis tumors (AID 1671453); conditions: HTB85 osteosarcoma cells, drug combinations, stronger effect = higher value;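 further: cells exposed for 96 hours before readout; 0% = vehicle DMSO and 100% = high DMSO killing control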
[6] = growth inhibition, single agents and combos, CRL2098, cell-based, BGB or cisplatin IC20 combos, synergistic combos for chromothripsis tumors (AID 1671454); conditions: CRL2098 osteosarcoma cells, drug combinations, stronger effect = higher value;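 further: cells exposed for 96 h before readout; 0% = vehicle DMSO and 100% = killing by high DMSO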
[7] = growth inhibition, single agents and combos, HD-MB03, cell-based, BGB or cisplatin IC20 combos, synergistic combos for chromothripsis tumors (AID 1671455; in the data active means inhibition above about 83%;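 further: 0% = vehicle DMSO and 100% = high DMSO as cytotoxic control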); conditions: HD-MB03 medulloblastoma cells, stronger effect = higher value
[8] = growth inhibition, single agents and combos, UWB1.289, cell-based, BGB or cisplatin combos, synergistic combos for chromothripsis tumors (AID 1671456); conditions: UWB1.289 ovarian carcinoma cells, stronger effect = higher value;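 further: cells exposed to compound for four days; 0% = vehicle DMSO and 100% = killing by high DMSO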
[9] = growth inhibition, single agents and combos, LFS_MB_2R, cell-based, cisplatin combos, synergistic combos for chromothripsis tumors (AID 1671457); conditions: LFS_MB_2R medulloblastoma cells, stronger effect = higher value;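 further: cells exposed to compound for four days before readout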
[10] = growth inhibition, MDA-MB-436, cell-based, BGB or cisplatin combos, synergistic combos for chromothripsis tumors (AID 1671458; call rule not given here;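 further: cells exposed for 96 hours; 0% = vehicle DMSO and 100% = killing by high DMSO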); conditions: MDA-MB-436 breast carcinoma growth inhibition, drug combinations, stronger effect = higher value
[11] = UWB1.289_BRCA1 ovarian cancer growth, cell-based, BGB or cisplatin combinations (AID 1671459); conditions: UWB1.289 BRCA1 ovarian carcinoma, drug combinations, stronger effect = higher value
[12] = drug combination toxicity in non-malignant astrocytes – cell-based, BGB or cisplatin IC20 combos, cytotoxicity control for chromothriptic childhood tumor combination screen (AID 1671460); conditions: Human astrocytes, viability inhibition, drug combinations, at 0.5 µM, stronger effect = higher value;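 further: cells exposed to compounds for 96 hours before viability readout; 0% = vehicle and 100% = killing control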
[13] = BT084 cell growth, single and combined drugs, ICGC_MB145, cisplatin and BGB IC40 combos (AID 1671461); conditions: BT084 medulloblastoma cells, drug combinations, stronger effect = higher value;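 further: cells exposed to drugs for 96 hours; 0% = vehicle DMSO and 100% = high DMSO full killing control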
[14] = RCMB18 cell growth, single agent and combined, cisplatin and BGB IC40 combos (AID 1671462); conditions: RCMB18 medulloblastoma cells, stronger effect = higher value;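 further: cells exposed to compound for four days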
[15] = measured here: combination with BGB IC40, at 0.05 µM
[16] = measured here: combination with cisplatin, at 0.5 µM
[17] = measured here: combination with cisplatin, at 5 µM

## CON=C1CN(c2nc3c(cc2F)c(=O)c(C(=O)O)cn3C2CC2)CC1CN (stereo not given)
[1]; at 0.5 µM, stronger effect = higher value
  inhibition: -25.3% (inactive)
[1]; measured here: combination with BGB IC20, at 0.005 µM
  inhibition: -14.3%
[1]; measured here: combination with BGB IC40, at 0.005 µM
  inhibition: -29%
[1]; [15]
  inhibition: -34.5%
[1]; measured here: combination with cisplatin, at 0.5 µM, stronger effect = higher value
  inhibition: -40.3%
[1]; measured here: combination with cisplatin, at 5 µM, stronger effect = higher value
  inhibition: -32.3%
[2]; BGB combo, at 5 µM
  inhibition: -16.7%
[2]; at 0.5 µM
  inhibition: 7.67% (inactive)
[2]; cisplatin combo, at 5 µM
  inhibition: -7.53%
[2]; measured here: with BGB IC20 combination, at 0.5 µM
  inhibition: 8.62%
[2]; measured here: with cisplatin IC20 combination, at 0.5 µM
  inhibition: 24.5%
[2]; single agent, at 5 µM
  inhibition: -10.6%
[3]; BGB IC20 combo, at 0.005 µM
  inhibition: -9.19%
[3]; BGB IC40 combo, at 0.005 µM
  inhibition: -11.5%
[3]; BGB IC40 combo, at 0.05 µM
  inhibition: -24.2%
[3]; at 0.5 µM
  inhibition: -23.7% (inactive)
[3]; cisplatin combo, at 0.05 µM
  inhibition: -30.6%
[3]; cisplatin combo, at 0.5 µM
  inhibition: -28.8%
[3]; cisplatin combo, at 5 µM
  inhibition: -12.6%
[3]; measured here: 5 uM single agent, at 5 µM
  inhibition: -12.7%
[4]; at 0.5 µM
  inhibition: -19.1% (inactive)
[4]; [15]
  inhibition: -15.4%
[4]; [16]
  inhibition: -33.2%
[4]; [17]
  inhibition: -30.4%
[5]; at 0.5 µM
  inhibition: 5.68% (inactive)
[5]; measured here: with BGB IC20, at 0.5 µM
  inhibition: 30.9%
[5]; measured here: with BGB IC20, at 5 µM
  inhibition: 13.1%
[5]; measured here: with cisplatin IC20, at 0.5 µM
  inhibition: -15.5%
[5]; measured here: with cisplatin IC20, at 5 µM
  inhibition: 2.1%
[5]; single agent, at 5 µM
  inhibition: 3.62%
[6]; at 0.5 µM
  inhibition: -6.34% (inactive)
[6]; measured here: combination with BGB at IC20, at 0.5 µM
  inhibition: -22.3%
[6]; measured here: combination with cisplatin at IC20, at 0.5 µM
  inhibition: 10.2%
[7]; at 0.5 µM
  inhibition: -12.3% (inactive)
[7]; measured here: combo with BGB at IC20, at 0.5 µM
  inhibition: -16.7%
[7]; measured here: combo with cisplatin at IC20, at 0.5 µM
  inhibition: -12.2%
[8]; at 0.5 µM
  inhibition: -4.81% (inactive)
[8]; measured here: inhibition with BGB combination, at 0.05 µM
  inhibition: -8.23%
[8]; measured here: inhibition with cisplatin combination, at 0.05 µM
  inhibition: -6.42%
[9]; at 0.5 µM
  inhibition: -15.8% (inactive)
[9]; [16]
  inhibition: -15.1%
[9]; [17]
  inhibition: -25.5%
[10]; at 0.5 µM
  inhibition: -11.3% (inactive)
[10]; measured here: BGB combination, at 0.5 µM
  inhibition: -3.57%
[10]; measured here: BGB combination, at 5 µM
  inhibition: -21.3%
[10]; measured here: cisplatin combination, at 0.5 µM
  inhibition: -27.7%
[10]; measured here: cisplatin combination, at 5 µM
  inhibition: -9.24%
[11]; BGB combination, concentration series, at 5 µM
  inhibition: -28.4%
[11]; at 0.5 µM
  inhibition: -4.07% (inactive)
[11]; cisplatin combination, concentration series, at 5 µM
  inhibition: -3.27%
[12]
  inhibition: 0.97% (inactive)
[12]; measured here: combo with BGB IC20
  inhibition: 7.71%
[12]; measured here: combo with cisplatin IC20
  inhibition: 2.88%
[13]; at 0.5 µM
  inhibition: -10.5% (inactive)
[13]; cisplatin combination, at 0.5 µM
  inhibition: -2.65%
[13]; cisplatin combination, at 5 µM
  inhibition: -140%
[13]; measured here: BGB IC40 combination 0.05 uM, at 0.05 µM
  inhibition: -26.9%
[13]; single agent, at 5 µM
  inhibition: -46.4%
[14]; at 0.5 µM
  inhibition: -9.98% (inactive)
[14]; cisplatin combo, at 5 µM
  inhibition: 24.4%
